Compound activity from PubChem BioAssay.
The list is not random: actives were taken first. Their share in the collection is about 1.4%.
AID504770 = growth inhibitors of E. coli YBA685 in a screen for V. cholerae RctB (chromosome II replication) inhibitors; E. coli YBA685 rctB-dependent plasmid, OD600 growth, 3 h; stronger effect = lower value; z-score (concentration not given with the values); hit rate 0.27% among 130,000; in the data active means z-score below about -2, passing the limit was not always enough
PV pol inh = inhibitors of poliovirus RNA polymerase binding and polymerization; AID 588519; % elongation, % (compound at 16.7 µg/mL); hit rate 0.66% among 150,000; poliovirus polymerase elongation, fluorescence polarization; stronger effect = lower value; in the data active means % elongation below about 90%
MenB inh = inhibitors of Mycobacterium tuberculosis MenB enzyme. P9WNP5. MenB enzyme assay, absorbance read-out. inhibition, % (test concentration not listed). hit rate 0.43% among 100,000. AID 540299; in the data active means inhibition above about 21%, passing the limit was not always enough
Mtb MbtI inh = inhibitors of Mycobacterium tuberculosis siderophore enzyme MbtI; purified MbtI enzyme, fluorescence intensity read-out; hit rate 0.89% among 100,000; AID 493033; inhibition, % (test concentration not listed); in the data active means inhibition mostly above about 56%, no sharp cut-off; inactive means mostly below about 77%
Target sequence (P9WFX0 whole entry, looked up): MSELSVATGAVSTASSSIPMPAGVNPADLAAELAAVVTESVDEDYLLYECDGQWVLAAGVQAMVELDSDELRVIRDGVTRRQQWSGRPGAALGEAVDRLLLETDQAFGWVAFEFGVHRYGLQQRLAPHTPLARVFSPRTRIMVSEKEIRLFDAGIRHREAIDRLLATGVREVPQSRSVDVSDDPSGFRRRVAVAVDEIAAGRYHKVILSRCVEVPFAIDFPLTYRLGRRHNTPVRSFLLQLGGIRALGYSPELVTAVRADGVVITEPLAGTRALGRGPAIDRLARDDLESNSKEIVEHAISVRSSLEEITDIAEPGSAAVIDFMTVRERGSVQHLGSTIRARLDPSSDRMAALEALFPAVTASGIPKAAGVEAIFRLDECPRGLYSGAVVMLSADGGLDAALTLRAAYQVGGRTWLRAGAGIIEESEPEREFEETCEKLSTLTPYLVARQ
Of the large screens only hits and unclear results are named; the others gave an inactive call; ! = not active in a repeat.

COc1ccc(C(=O)N/N=c2/c(=O)c(=O)c3ccccc23)cc1	PV pol inh 52.0
Cc1cc(C)c(NC(=O)CSc2nc(=O)n(Cc3ccco3)c3c2CCC3)c(C)c1	none (no result: AID504770, MenB inh, Mtb MbtI inh)
O=S(=O)(Nc1ccc(O)c2ccccc12)c1ccccc1	none
CC(OC(=O)Cc1coc2cc3c(cc12)CCC3)C(=O)Nc1ccc2c(c1)OCO2 (stereo unspecified)	none
COc1ccc(Cn2c(=O)[nH]c3cc(C(=O)N4CCN(c5cccc(OC)c5)CC4)ccc3c2=O)cc1	PV pol inh 73 (no result: AID504770, MenB inh, Mtb MbtI inh)
CC1CN(C(=O)Cc2cccs2)CC(C)O1 (stereo unspecified)	none (no result: PV pol inh, MenB inh)
c1ccc2c(c1)COC1(CCCCC1)N2	MenB inh 38
CC(O)CON1C(=O)c2ccccc2C1=O (stereo unspecified)	none
NNC(=O)c1cccc(S(=O)(=O)Nc2ccccc2Cl)c1	none
Cc1ccccc1NC(=O)CCC(=O)O	none
NC(CO)C12CC3CC(CC(C3)C1)C2 (stereo unspecified)	none (no result: MenB inh)
O=C1C=CC(=O)N1CCc1ccc(Cl)cc1	Mtb MbtI inh 100
O=C(CO/N=C/c1ccco1)NCc1ccccc1	Mtb MbtI inh 51
CS(=O)(=O)NNc1nccc(-c2cccnc2)n1	Mtb MbtI inh 87.3
CC(C)CCNC(=O)C1CCN(Cc2cccc(OCc3ccccc3)c2)CC1	PV pol inh 74.0 (no result: Mtb MbtI inh)
CC(NC(CC(=O)c1ccc(F)cc1)C(=O)O)c1ccccc1 (stereo unspecified)	MenB inh 83 (no result: Mtb MbtI inh)
Nc1ccc2nc(CCCO)[nH]c2c1	PV pol inh 54.0
Cc1cccc(NC(=O)c2nc(S(C)(=O)=O)ncc2Cl)c1	none (no result: AID504770, MenB inh, Mtb MbtI inh)
COc1cc(NC(=O)c2cc3ccccc3cc2OCC(=O)NC(C)(C)C)c(OC)cc1Cl	none (no result: Mtb MbtI inh)
N#Cc1c(-c2ccccc2)no[n+]1[O-]	PV pol inh 93 (no result: AID504770)
CC1(C)C(=O)NCCN1C(=O)CCC(=O)O	MenB inh 31
COc1cc2ccc(=O)oc2c(OC2OC(CO)C(O)C(O)C2O)c1O (stereo unspecified)	none (no result: Mtb MbtI inh)
Fc1ccc(Cn2[nH]nnc2=S)cc1	Mtb MbtI inh 68.8
O=C(O)c1cnc2ccccn2c1=O	MenB inh 27
Cc1ccc(C(=O)N(C)Cc2nc3ccccc3c(=O)[nH]2)c(O)c1	none
Cc1ccc(C(=O)OCC(=O)c2ccccc2)s1	none
CC1=C(O)C(=O)C=C2C1=CC=C1[C@@]2(C)CC[C@@]2(C)[C@@H]3C[C@](C)(C(=O)O)CC[C@]3(C)CC[C@]12C	Mtb MbtI inh 102.7
O=C1N=C(N2CCOCC2)SC1=C1CCCCC1	none
COCCCNC(=O)c1cn(CC(C)C)c(=O)c2c1c1ccccc1n2C	none (no result: AID504770, MenB inh, Mtb MbtI inh)
Cc1ccsc1C=Nc1ccc(OC(F)(F)F)cc1	none (no result: MenB inh)
COc1cc(C(C#N)N2CCCCCC2)ccc1O (stereo unspecified)	none (no result: PV pol inh, MenB inh)
NNc1ccc(Br)cc1	AID504770 -6.3 (no result: Mtb MbtI inh)
Cc1c(CCN)c2cccc3c2n1CCC3	none (no result: PV pol inh, MenB inh)
O=C1C(Nc2cccc(O)c2)=C(n2nnc3ccccc32)C(=O)c2ccccc21	PV pol inh 51.0
CCc1nc(SCc2ccccc2)[nH]c(=O)c1C	Mtb MbtI inh 83
COc1ccc2cc3c(NC(=O)COc4cccc(C)c4)n[nH]c3nc2c1	none (no result: PV pol inh, MenB inh)
CC(C)(C)OC(=O)N1CCC(c2nc3c(nnn3Cc3ccccc3Cl)c(=O)[nH]2)CC1	none
Cc1cc(=S)nc(C(C)C)[nH]1	Mtb MbtI inh 91
Cc1ccc2ncc(-c3ccc4c(N)c(C)ccc4n3)cc2c1	PV pol inh 17.0 (no result: Mtb MbtI inh)
COc1ccc(-c2csc(-n3nc(C)cc3C)n2)cc1	none (no result: PV pol inh, MenB inh, Mtb MbtI inh)
CCOc1ccc(NC(=O)c2cn(CC(C)C)c(=O)c3c2c2ccccc2n3C)cc1	AID504770 -2.85
NC(=O)NC(=O)C(Sc1ncccn1)c1ccccc1 (stereo unspecified)	none
Nn1c(Cc2ccccc2)n[nH]c1=S	Mtb MbtI inh 99
CN(Cn1c(=O)oc2ccccc21)C1CCCCC1	none (no result: Mtb MbtI inh)
COc1ccccc1N1CCN(C(=O)c2nc(-c3ccc(C)cc3)n3c2CCCCC3)CC1	none (no result: AID504770, MenB inh, Mtb MbtI inh)
CCN(CC)CCCNc1ncnc2sc3c(c12)CC(C)CC3 (stereo unspecified)	none (no result: Mtb MbtI inh)
Nc1nc(NS(=O)(=O)c2ccccc2)ns1	AID504770 -2.9 (no result: PV pol inh, MenB inh, Mtb MbtI inh)
CCCSc1nc(-c2ccc(OC)cc2)cc(-c2ccccc2OC)c1C#N	PV pol inh 88 (no result: AID504770, MenB inh, Mtb MbtI inh)
CC(C)(C)Cc1cc(N)on1	AID504770 -2
Cc1ccc2c(c1)n([O-])c1c([n+]2=O)CCCC1	none
CC1(C)CC(=O)C(C2(O)C(=O)c3ccccc3C2=O)C(=O)C1	none (no result: PV pol inh, MenB inh)
c1ccc(CN2CCN(Cc3ccccc3)CC2)cc1	none (no result: PV pol inh, MenB inh, Mtb MbtI inh)
CCc1ccc(CN2CCC(O)CC2)cc1	MenB inh 35.9
O=C(Nc1ncnc2sc3c(c12)CCCC3)C(F)(F)F	none (no result: MenB inh)
COc1ccc(NCc2csc(-c3ccccc3)n2)cc1Cl	none (no result: MenB inh)
COc1ccc(Cl)cc1CN1CCCCC1	none (no result: Mtb MbtI inh)
N#CC1C2CCC(C2)C1C(=O)c1ccccc1 (stereo unspecified)	none (no result: Mtb MbtI inh)
Cc1ccc(C(=O)Nc2cc(C)cc(C)c2)cc1	none
Cc1nc(C(=O)Nc2ccc(Cl)cc2)sc1C(=O)Nc1ccc(Cl)cc1	PV pol inh 69.0, Mtb MbtI inh 64.5
O=C(NCc1ccco1)C(=S)N1CCOCC1	Mtb MbtI inh 76
c1cncc(CNCCN2CCOCC2)c1	MenB inh 65
NC(=O)CSc1nc2cc(S(=O)(=O)N3CCOCC3)ccc2o1	PV pol inh 76
CC1CC(C)CN(C(=O)c2ccc(CSc3nc4ccncc4n3Cc3ccc(F)cc3)cc2)C1 (stereo unspecified)	none
COc1cc2nc(NCCCN3CCCCC3C)n3nc(-c4cccnc4)nc3c2cc1OC (stereo unspecified)	none (no result: PV pol inh, MenB inh, Mtb MbtI inh)
Cc1cc(C)nc(SCCN(C)C)n1	none (no result: PV pol inh, MenB inh)
N#C/C(=C(/O)C(F)(F)F)c1nc2ccccc2s1	none (no result: PV pol inh, MenB inh, Mtb MbtI inh)
C/C(=C/C(=O)O)C(=O)Nc1nc(-c2cccs2)cs1	Mtb MbtI inh 71.8 (no result: PV pol inh)
N#Cc1c(N)sn(-c2ccccc2)c1=S	PV pol inh 79.0, Mtb MbtI inh 94.2
CN1CCCN(Cn2nc3ccccn3c2=S)CC1	PV pol inh 15.0
N#CCn1cc(/C=C2\C(=O)NC(=O)N(c3cccc(F)c3)C2=O)c2ccccc21	Mtb MbtI inh 74
Brc1ccc(-c2csc(NN=C3CCCC3)n2)cc1	Mtb MbtI inh 80
Cc1sc2nc[nH]c(=S)c2c1C	Mtb MbtI inh 57!
Clc1nc2c(Cl)cccc2s1	Mtb MbtI inh 59
CCOC(=O)c1ccc(N=C=S)cc1	AID504770 -2.2
[O-][n+]1onc(-c2ccccc2)c1-c1ccccc1	none
O=C(O)c1ccc2c(c1)ncn2C1CCCCC1	none
Cc1ccc(NC(c2ccc(O)cc2)P(=O)(c2ccccc2)c2ccccc2)cc1 (stereo unspecified)	none (no result: PV pol inh, MenB inh, Mtb MbtI inh)
CCOC(=O)c1cc(C(=O)O)nn1C	MenB inh 28.3
Cc1cc(C)c2cccnc2c1O	AID504770 -2.4
COc1ccccc1N1CCN(C(=O)c2ccccc2C(F)(F)F)CC1	none
